# Test results: PubChem BioAssay (EPA / NIEHS)
# Inconclusive results are not listed. Calls of active or inactive are those of the source. The calls were made as follows: active = hit-call score of the fitted dose curve at least 0.9, where 1 is the maximum; inconclusive = response in the unintended direction; inactive = score below 0.9.
# Assays:
# [1] = target: Estrogen receptor (Homo sapiens) + Estrogen receptor beta (Homo sapiens) (UniProt P03372+Q92731); test: OT_ER_ERaERb_1440: Odyssey Thera (OT) 24-hour HEK293T Protein-Complementation Assay for Estrogen Receptor-alpha/-beta Homodimer (AID 2283356);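 also: heteromer of ER alpha and ER beta binding domains; hits raise reporter fluorescence and both agonists and antagonists give an increase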
# Sequence of Estrogen receptor (Homo sapiens) + Estrogen receptor beta (Homo sapiens) (P03372 whole entry, looked up, the tested form may be a part): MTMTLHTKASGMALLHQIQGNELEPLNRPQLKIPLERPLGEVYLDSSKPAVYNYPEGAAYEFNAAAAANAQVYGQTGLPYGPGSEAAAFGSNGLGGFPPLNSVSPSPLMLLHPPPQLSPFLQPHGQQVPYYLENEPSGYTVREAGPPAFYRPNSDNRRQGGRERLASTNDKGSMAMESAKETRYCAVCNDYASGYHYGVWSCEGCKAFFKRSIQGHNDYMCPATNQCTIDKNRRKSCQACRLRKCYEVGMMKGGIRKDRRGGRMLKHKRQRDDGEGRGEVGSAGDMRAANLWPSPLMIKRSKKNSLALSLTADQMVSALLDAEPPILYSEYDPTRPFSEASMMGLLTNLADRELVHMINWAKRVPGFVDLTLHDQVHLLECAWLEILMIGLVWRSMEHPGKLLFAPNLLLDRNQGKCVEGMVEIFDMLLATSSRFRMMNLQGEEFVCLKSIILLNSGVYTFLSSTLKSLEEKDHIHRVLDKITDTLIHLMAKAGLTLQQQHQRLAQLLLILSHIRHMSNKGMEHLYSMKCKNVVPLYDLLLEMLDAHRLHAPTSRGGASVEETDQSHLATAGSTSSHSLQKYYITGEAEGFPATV
# Sequence of Estrogen receptor (Homo sapiens) + Estrogen receptor beta (Homo sapiens) (Q92731 whole entry, looked up, the tested form may be a part): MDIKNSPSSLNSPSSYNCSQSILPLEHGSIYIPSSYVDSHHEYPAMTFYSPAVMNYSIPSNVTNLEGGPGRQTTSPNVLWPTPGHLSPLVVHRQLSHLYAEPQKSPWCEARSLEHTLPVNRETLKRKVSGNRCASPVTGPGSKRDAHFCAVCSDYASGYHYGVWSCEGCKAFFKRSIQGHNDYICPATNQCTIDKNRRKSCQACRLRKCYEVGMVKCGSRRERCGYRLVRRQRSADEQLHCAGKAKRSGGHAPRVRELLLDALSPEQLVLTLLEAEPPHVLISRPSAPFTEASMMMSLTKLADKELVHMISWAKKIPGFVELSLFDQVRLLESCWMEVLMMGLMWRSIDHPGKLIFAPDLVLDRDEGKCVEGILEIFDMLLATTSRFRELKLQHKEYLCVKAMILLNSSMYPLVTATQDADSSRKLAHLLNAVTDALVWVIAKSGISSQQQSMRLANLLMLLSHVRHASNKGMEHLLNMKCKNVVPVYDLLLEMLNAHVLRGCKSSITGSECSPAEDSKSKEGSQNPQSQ
# Procedure, shortened: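 HEK293T cells stably expressing a PCA pair of ERα LBD (aa 310-547) and ERβ LBD (aa 263-489) were dosed for 24 h. Fluorescence intensity increase versus DMSO vehicle was fitted as gain-of-signal.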
# [2] = target: Estrogen receptor beta (Homo sapiens) (UniProt Q92731); test: OT_ER_ERbERb_0480: Odyssey Thera (OT) 8-hour HEK293T Protein-Complementation Assay for Estrogen Receptor-beta/-beta Homodimer (AID 2283357);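 also: active means signal gain over DMSO baseline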
# Sequence of Estrogen receptor beta (Homo sapiens) (Q92731 whole entry, looked up, the tested form may be a part): as above
# Procedure, shortened: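 Fluorescence intensity, nuclear for agonists and nuclear plus cytoplasmic for antagonists, was quantified by laser scanning cytometry versus vehicle after 8 h treatment. The cells were HEK293T stably carrying ER beta LBD fragment-complementation partners.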
# [3] = target: Retinoic acid receptor alpha (Homo sapiens) (UniProt P10276); test: NVS_NR_hRAR_Antagonist: NovaScreen (NVS) Nuclear Receptor Binding Assay for human Retinoic Acid Alpha Receptor Antagonism (RAR) (AID 2283358)
# Sequence of Retinoic acid receptor alpha (Homo sapiens) (P10276 whole entry, looked up): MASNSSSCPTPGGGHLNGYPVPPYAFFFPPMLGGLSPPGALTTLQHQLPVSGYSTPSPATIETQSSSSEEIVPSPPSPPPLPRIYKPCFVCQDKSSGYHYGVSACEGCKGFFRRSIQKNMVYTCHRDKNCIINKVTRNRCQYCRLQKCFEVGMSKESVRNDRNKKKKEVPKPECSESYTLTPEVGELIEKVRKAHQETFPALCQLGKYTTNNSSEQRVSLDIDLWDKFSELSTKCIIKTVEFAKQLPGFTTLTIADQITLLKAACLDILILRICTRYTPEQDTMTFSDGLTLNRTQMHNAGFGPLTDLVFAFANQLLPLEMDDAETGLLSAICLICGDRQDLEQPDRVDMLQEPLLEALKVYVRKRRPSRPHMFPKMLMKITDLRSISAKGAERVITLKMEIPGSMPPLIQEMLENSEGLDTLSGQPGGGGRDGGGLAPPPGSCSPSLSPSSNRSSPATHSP
# Procedure, shortened: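 Cell-free TR-FRET binding assay with extracted human RARalpha in antagonist mode, read 2 h after dosing. Loss of signal was fitted relative to DMSO; the primary screen used 25 uM in duplicate, with concentration series on follow-up.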
# [4] = target: PGR (gene 5241) (UniProt P06401); test: NVS_NR_hPR: NovaScreen (NVS) Nuclear Receptor Binding Assay for human Progestron Receptor (PR) (AID 2283360);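 also: active means loss of bound radioligand signal versus DMSO baseline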
# Sequence of PGR (gene 5241) (P06401 whole entry, looked up): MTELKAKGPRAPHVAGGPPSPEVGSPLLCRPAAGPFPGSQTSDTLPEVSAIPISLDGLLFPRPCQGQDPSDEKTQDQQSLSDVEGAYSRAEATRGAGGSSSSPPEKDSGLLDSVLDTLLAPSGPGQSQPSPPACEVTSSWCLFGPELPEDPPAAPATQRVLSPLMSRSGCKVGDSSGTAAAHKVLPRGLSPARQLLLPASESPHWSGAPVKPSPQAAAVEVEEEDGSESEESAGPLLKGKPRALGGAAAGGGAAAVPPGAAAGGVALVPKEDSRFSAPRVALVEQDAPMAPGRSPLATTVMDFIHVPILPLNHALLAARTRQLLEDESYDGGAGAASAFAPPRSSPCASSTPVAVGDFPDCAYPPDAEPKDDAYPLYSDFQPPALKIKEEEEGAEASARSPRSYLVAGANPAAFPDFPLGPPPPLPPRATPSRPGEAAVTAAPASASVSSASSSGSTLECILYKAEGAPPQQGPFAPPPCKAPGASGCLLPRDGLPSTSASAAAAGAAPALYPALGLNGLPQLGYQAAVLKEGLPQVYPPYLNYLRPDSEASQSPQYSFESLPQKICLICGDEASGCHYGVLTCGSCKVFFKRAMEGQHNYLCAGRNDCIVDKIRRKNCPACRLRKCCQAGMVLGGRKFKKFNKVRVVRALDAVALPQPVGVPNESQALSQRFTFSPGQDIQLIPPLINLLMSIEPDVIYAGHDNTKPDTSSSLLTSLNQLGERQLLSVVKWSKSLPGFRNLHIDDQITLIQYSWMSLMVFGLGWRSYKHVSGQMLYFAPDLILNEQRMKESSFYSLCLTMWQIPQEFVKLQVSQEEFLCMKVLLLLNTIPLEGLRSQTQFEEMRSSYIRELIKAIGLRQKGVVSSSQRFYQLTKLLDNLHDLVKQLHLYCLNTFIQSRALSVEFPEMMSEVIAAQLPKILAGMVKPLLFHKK
# Procedure, shortened: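 Radioligand competition binding on receptor extracted from T47D cells, read by scintillation counting 18 h after dosing. Loss of signal versus DMSO; primary screen in duplicate at 25 uM, actives followed in concentration series.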
# [5] = target: human Thyroid Receptor Alpha (TRa), THRA (gene 7067) (UniProt P10827); test: NVS_NR_hTRa_Antagonist: NovaScreen (NVS) Nuclear Receptor Binding Assay for human Thyroid Receptor Alpha Antagonism (TRa) (AID 2283362);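 also: activity is loss of signal relative to DMSO baseline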
# Sequence of human Thyroid Receptor Alpha (TRa), THRA (gene 7067) (P10827 whole entry, looked up): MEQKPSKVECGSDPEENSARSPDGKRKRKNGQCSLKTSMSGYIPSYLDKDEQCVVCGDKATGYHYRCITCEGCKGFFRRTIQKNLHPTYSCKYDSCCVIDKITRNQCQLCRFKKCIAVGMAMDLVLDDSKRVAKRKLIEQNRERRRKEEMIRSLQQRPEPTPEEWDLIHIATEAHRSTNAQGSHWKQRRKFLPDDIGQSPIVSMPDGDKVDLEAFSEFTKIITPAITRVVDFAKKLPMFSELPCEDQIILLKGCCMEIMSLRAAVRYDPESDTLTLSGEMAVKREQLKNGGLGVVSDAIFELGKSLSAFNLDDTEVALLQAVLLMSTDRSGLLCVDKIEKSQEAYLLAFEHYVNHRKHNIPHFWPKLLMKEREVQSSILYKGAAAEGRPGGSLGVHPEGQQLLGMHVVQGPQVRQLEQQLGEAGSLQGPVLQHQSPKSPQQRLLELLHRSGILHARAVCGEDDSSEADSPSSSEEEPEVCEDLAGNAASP
# Procedure, shortened: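 Cell-free binding assay on extracted receptor protein, read 1 h after chemical dosing by AlphaLISA chemiluminescence; loss of signal relative to DMSO baseline marks antagonism. Primary screen ran in duplicate at 25 uM, with concentration series for actives.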
# [6] = target: Glucocorticoid receptor (Homo sapiens) (UniProt P04150); test: NVS_NR_hGR: NovaScreen (NVS) Nuclear Receptor Binding Assay for human Glucocorticoid Receptor (GR) (AID 2283363);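 also: activity is loss of specific radioligand binding signal relative to DMSO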
# Procedure, shortened: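 Cell-free radioligand displacement assay on extracted human GR, read 16 h after dosing by filter-based scintillation counting. Screened in duplicate at 25 uM, then concentration series for actives; loss of signal versus DMSO baseline.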
# [7] = target: Peroxisome proliferator-activated receptor gamma (Homo sapiens) (UniProt P37231); test: NVS_NR_hPPARg: NovaScreen (NVS) Nuclear Receptor Binding Assay for human Peroxisome Proliferator-activated Receptor gamma (PPARg) (AID 2283370)
# Sequence of Peroxisome proliferator-activated receptor gamma (Homo sapiens) (P37231 whole entry, looked up): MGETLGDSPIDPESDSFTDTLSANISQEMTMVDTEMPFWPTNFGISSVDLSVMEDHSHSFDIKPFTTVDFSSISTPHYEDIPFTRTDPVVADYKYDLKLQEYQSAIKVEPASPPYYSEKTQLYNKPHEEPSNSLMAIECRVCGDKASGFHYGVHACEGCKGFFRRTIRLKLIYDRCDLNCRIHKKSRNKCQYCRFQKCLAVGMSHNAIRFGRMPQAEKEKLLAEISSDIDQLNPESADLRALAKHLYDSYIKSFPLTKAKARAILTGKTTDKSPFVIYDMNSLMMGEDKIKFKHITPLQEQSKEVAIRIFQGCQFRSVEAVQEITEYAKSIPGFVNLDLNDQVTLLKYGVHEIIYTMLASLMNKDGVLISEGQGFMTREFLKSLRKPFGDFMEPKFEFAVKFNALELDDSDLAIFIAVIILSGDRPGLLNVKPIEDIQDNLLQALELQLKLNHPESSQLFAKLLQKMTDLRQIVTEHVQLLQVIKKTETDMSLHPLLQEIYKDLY
# Procedure, shortened: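 Cell-free binding to extracted PPARg protein, read by fluorescence polarization 2 h after dosing; loss of signal relative to DMSO baseline marks displacement. Primary screen in duplicate at 25 uM, actives retested in concentration series.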
# [8] = target: human Norepinephrine Transporter (NET), SLC6A2 (gene 6530) (UniProt P23975); test: NVS_TR_hNET: NovaScreen (NVS) Transporter Assay for human Norepinephrine Transporter (NET) (AID 2283377);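 also: displacement of radioligand from human NET seen as loss of scintillation signal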
# Procedure, shortened: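 Cell-free radioligand binding using CHO-derived membrane protein expressing human NET, read by filter scintillation counting 1 h after dosing; loss of signal vs DMSO. Initial duplicate screen at 25 uM, actives retested in concentration series.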
# [9] = target: human Dopamine Transporter (DAT), SLC6A3 (gene 6531) (UniProt Q01959); test: NVS_TR_hDAT: NovaScreen (NVS) Transporter Assay for human Dopamine Transporter (DAT) (AID 2283374);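 also: activity means loss of bound radioligand signal relative to DMSO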
# Procedure, shortened: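 Cell-free radioligand displacement binding at human DAT, 1 h after dosing, with filtration and scintillation counting. Primary screen in duplicate at 25 uM, actives then in concentration series. Loss of bound signal versus DMSO scored.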
# [10] = target: rat Androgen Receptor (AR), Ar (gene 24208) (UniProt P15207); test: NVS_NR_rAR: NovaScreen (NVS) Nuclear Receptor Binding Assay for rat Androgen Receptor (AR) (AID 2283366)
# Sequence of rat Androgen Receptor (AR), Ar (gene 24208) (P15207 whole entry, looked up): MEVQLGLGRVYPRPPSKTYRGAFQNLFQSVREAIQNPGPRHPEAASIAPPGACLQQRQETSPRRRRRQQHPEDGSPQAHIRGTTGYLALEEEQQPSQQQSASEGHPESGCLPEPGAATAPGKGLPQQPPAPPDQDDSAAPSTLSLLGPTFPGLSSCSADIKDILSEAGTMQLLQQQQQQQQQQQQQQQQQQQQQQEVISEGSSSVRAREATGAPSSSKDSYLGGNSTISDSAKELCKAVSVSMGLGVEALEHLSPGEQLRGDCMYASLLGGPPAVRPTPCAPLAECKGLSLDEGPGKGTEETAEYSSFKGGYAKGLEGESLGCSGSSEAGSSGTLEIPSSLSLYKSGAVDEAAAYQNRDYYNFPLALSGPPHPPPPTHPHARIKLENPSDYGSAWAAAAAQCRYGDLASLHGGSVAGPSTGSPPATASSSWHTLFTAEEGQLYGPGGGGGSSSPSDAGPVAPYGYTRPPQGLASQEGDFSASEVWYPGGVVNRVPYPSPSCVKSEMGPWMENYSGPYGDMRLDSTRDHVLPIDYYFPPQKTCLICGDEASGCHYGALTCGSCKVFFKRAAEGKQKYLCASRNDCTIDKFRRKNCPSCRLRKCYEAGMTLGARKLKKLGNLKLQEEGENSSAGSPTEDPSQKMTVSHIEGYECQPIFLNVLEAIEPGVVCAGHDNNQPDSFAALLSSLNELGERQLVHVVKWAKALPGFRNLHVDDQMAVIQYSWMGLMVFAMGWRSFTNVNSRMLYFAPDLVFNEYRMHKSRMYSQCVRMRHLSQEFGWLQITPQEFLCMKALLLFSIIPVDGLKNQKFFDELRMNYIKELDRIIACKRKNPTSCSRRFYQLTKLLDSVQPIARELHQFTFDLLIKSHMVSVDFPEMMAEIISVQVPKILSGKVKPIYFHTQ
# Procedure, shortened: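 Cell-free radioligand binding on extracts of prostate from testosterone-pretreated rats, read by filter-based scintillation counting 18 h after dosing. Loss of bound signal fitted positively versus DMSO; primary screen in duplicate at 25 uM, actives followed up in concentration series.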
# [11] = target: Norway rat Vesicular Monoamine Transporter (VMAT2), neurotransmitter transporter, Slc18a2 (gene 25549) (UniProt Q01827); test: NVS_TR_rVMAT2: NovaScreen (NVS) Transporter Assay for Norway rat Vesicular Monoamine Transporter (VMAT2), neurotransmitter transporter (AID 2283376);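 also: actives lower the bound radioligand signal below the DMSO level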
# Procedure, shortened: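 Radioligand displacement binding on rat forebrain tissue preparation, filter-based scintillation read-out 1 hour after dosing. Primary screen in duplicate at 25 uM, then concentration series for actives; loss of signal versus DMSO.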
# [12] = target: Retinoic acid receptor alpha (Homo sapiens) (UniProt P10276); test: NVS_NR_hRARa_Agonist: NovaScreen (NVS) Nuclear Receptor Binding Assay for human Retinoic Acid Alpha Receptor Agonism (RAR) (AID 2283361)
# Procedure, shortened: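 Cell-free TR-FRET binding readout with extracted receptor protein, read 2 hours after dosing; gain-of-signal fitted relative to DMSO. Screened in duplicate at 25 uM, actives then run in concentration-response.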
# [13] = target: human Adenosine Transporter (Adot), SLC29A1 (gene 2030) (UniProt Q99808); test: NVS_TR_hAdoT: NovaScreen (NVS) Transporter Assay for human Adenosine Transporter (Adot) (AID 2283368)
# Procedure, shortened: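 U937-derived membranes, cell-free radioligand binding, filter scintillation 1 h after dosing. 25 uM duplicate screen; hits (e.g. 30% inhibition) run in concentration-response up to 50 uM; loss of signal versus DMSO.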
# [14] = test system: rat Norepinephrine Transporter (NET), gene 83511; test: NVS_TR_rNET: NovaScreen (NVS) Transporter Assay for rat Norepinephrine Transporter (NET) (AID 2283373)
# Procedure, shortened: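 Rat forebrain membranes; radioligand binding measured by filter-based scintillation counting 1 hour after dosing. Loss of specific binding versus DMSO baseline scored; primary screen in duplicate at 25 uM, actives followed up in concentration series.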
structure (smiles),measurement,setting,value
CCN(CC)c1nc(C)cc(OP(=S)(OC)OC)n1,AC50,[1],34.9 µM (active)
same,AC50,[2],30.7 µM (active)
same,outcome,[3],inactive
same,outcome,[4],inactive
same,outcome,[5],inactive
same,AC50,[6],9.72 µM (active)
same,outcome,[7],inactive
Cc1c(COC(=O)[C@@H]2[C@H](/C=C(\Cl)C(F)(F)F)C2(C)C)cccc1-c1ccccc1,AC50,[1],72.3 µM (active)
same,outcome,[2],inactive
same,outcome,[3],inactive
same,outcome,[4],inactive
same,outcome,[7],inactive
same,AC50,[8],0.345 µM (active)
CS(=O)(=O)c1cc(C(F)(F)F)ccc1C(=O)c1cnoc1C1CC1,outcome,[1],inactive
same,outcome,[2],inactive
same,outcome,[3],inactive
CCOc1nc(C(Cl)(Cl)Cl)ns1,outcome,[1],inactive
same,outcome,[2],inactive
COc1cc(Cl)c(OC)cc1Cl,outcome,[1],inactive
same,outcome,[2],inactive
CNC(=O)N(C)c1nnc(C(C)(C)C)s1,outcome,[1],inactive
CN/C(=N\[N+](=O)[O-])NCc1cnc(Cl)s1,outcome,[1],inactive
COC(=O)c1c(C(F)F)nc(C(F)(F)F)c(C2=NCCS2)c1CC(C)C,outcome,[1],inactive
same,outcome,[2],inactive
CCOP(=O)(OCC)Oc1nc(Cl)c(Cl)cc1Cl,outcome,[1],inactive
same,outcome,[2],inactive
same,outcome,[3],inactive
same,outcome,[4],inactive
same,outcome,[9],inactive
CC(C)Nc1nc(Cl)nc(NC(C)C)n1,outcome,[1],inactive
Cc1ccc(N=CN(C)C=Nc2ccc(C)cc2C)c(C)c1,outcome,[1],inactive
same,outcome,[2],inactive
same,outcome,[3],inactive
COC(=O)NS(=O)(=O)c1ccc(N)cc1,outcome,[1],inactive
same,outcome,[2],inactive
O=C(O)c1c(Cl)ccc2cc(Cl)cnc12,outcome,[1],inactive
same,outcome,[2],inactive
COc1cc(OC)nc(NC(=O)NS(=O)(=O)c2ncccc2OCC(F)(F)F)n1,outcome,[1],inactive
same,outcome,[2],inactive
CCCC(=NOCC)C1=C(O)CC(CC(C)SCC)CC1=O (centres undefined),outcome,[1],inactive
same,outcome,[2],inactive
same,outcome,[3],inactive
same,outcome,[7],inactive
CCCCC(O)(Cn1cncn1)c1ccc(Cl)cc1Cl (centres undefined),outcome,[1],inactive
same,outcome,[2],inactive
same,outcome,[4],inactive
same,outcome,[5],inactive
same,AC50,[6],1.29 µM (active)
same,outcome,[10],inactive
same,outcome,[7],inactive
same,AC50,[9],2.25 µM (active)
same,AC50,[11],15 µM (active)
same,AC50,[8],13.3 µM (active)
O=C(Nc1ccccc1-c1ccc(Cl)cc1)c1cccnc1Cl,outcome,[1],inactive
same,outcome,[2],inactive
CS(=O)(=O)c1ccc(C(=O)C2C(=O)CCCC2=O)c([N+](=O)[O-])c1,outcome,[1],inactive
same,outcome,[2],inactive
Nc1cnn(-c2ccccc2)c(=O)c1Cl,outcome,[1],inactive
same,outcome,[2],inactive
C=CCOC(=O)C(C)(C)OC(=O)c1cc(-n2c(=O)cc(C(F)(F)F)n(C)c2=O)ccc1Cl,outcome,[1],inactive
same,outcome,[2],inactive
COP(=O)(OC)O/C(C)=C/C(=O)N(C)C,outcome,[1],inactive
same,outcome,[2],inactive
CC(C)N1C(=O)c2ccccc2NS1(=O)=O,AC50,[12],6.37 µM (active)
COP(=S)(OC)SCn1nnc2ccccc2c1=O,outcome,[10],inactive
CCCCOCN(C(=O)CCl)c1c(CC)cccc1CC,outcome,[10],inactive
Nc1c(Cl)c(Cl)nc(C(=O)O)c1Cl,outcome,[13],inactive
Cc1cc(C)nc(Nc2ccccc2)n1,AC50,[14],6.21 µM (active)
Cn1c(-c2ccccc2)cc(-c2ccccc2)[n+]1C,outcome,[14],inactive
